# VDR inh – Inhibitors of the vitamin D receptor (VDR): qHTS; actives 0.93% (n = 400,000); AID 504847, 2011; VDR-SRC2-3 peptide fluorescence polarization, 2 h; Potency, µM, without a hit: max response, negative = inhibition, hits mostly inhibitors
#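 Reagent solutions, kept cold and dark, are dispensed first; compounds are then pinned in at 23 nl, plates briefly spun, and incubated 2 h at ambient temperature. Inhibition of VDR–SRC2-3 peptide binding is read by fluorescence polarization.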
# TDP1 cell CPT – qHTS for Inhibitors of human tyrosyl-DNA phosphodiesterase 1 (TDP1): qHTS in cells in presence of CPT; actives 12% (n = 420,000); Potency, µM (top dose mostly 46.2 µM), for the others: top-dose activity change, negative = growth inhibition, most hits filed as inhibitors; chicken DT40 Tdp1-/-;hTDP1 cells + 20 nM CPT, ATP luminescence, 48 h; further: nearly all actives have a fitted effect of over 55% in size
#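 Cell growth measured by CellTiter-Glo luminescence after a minimum 48 h, 37 C compound exposure with 20 nM CPT in Tdp1-knockout DT40 cells stably expressing hTDP1, seeded 400/well; qHTS titration format.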
# KAT2A inh – qHTS Assay for Inhibitors of GCN5L2 | Histone acetyltransferase KAT2A (Homo sapiens), Q92830 | GCN5L2 HAT assay, ThioGlo1 CoA-SH fluorescence | Potency, µM (series often up to 58.9 µM), without a hit: at the top dose activity change, negative = inhibition, hits mostly inhibitors | actives 0.21% (n = 390,000) | AID 504327, 2011
#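 GCN5L2 (20nM final) in 50mM HEPES, 0.1mM EDTA pH 7.5, 0.01% Tween-20 was preincubated 15 min at room temperature with compound, then given ThioGlo1 (50uM), H3(1-25) peptide (75uM) and acetyl-CoA (70uM); CoA-thiol fluorescence (Ex340/Em540) was read at 0 and 20 min.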
# TDP1 block – qHTS Assay for Inhibitors of Tyrosyl-DNA Phosphodiesterase (TDP1). Tyrosyl-DNA phosphodiesterase 1 (Homo sapiens), Q9NUW8. recombinant TDP1, AlphaScreen DNA substrate cleavage. Potency, µM (highest dose often 130 µM), without a hit: at the highest dose activity change, negative = inhibition, usual class: inhibitors. actives 0.28% (n = 350,000). AID 485290, 2010; further: nearly all actives have a fitted effect of over 40% in size
# Target sequence (Q9NUW8 whole entry, looked up): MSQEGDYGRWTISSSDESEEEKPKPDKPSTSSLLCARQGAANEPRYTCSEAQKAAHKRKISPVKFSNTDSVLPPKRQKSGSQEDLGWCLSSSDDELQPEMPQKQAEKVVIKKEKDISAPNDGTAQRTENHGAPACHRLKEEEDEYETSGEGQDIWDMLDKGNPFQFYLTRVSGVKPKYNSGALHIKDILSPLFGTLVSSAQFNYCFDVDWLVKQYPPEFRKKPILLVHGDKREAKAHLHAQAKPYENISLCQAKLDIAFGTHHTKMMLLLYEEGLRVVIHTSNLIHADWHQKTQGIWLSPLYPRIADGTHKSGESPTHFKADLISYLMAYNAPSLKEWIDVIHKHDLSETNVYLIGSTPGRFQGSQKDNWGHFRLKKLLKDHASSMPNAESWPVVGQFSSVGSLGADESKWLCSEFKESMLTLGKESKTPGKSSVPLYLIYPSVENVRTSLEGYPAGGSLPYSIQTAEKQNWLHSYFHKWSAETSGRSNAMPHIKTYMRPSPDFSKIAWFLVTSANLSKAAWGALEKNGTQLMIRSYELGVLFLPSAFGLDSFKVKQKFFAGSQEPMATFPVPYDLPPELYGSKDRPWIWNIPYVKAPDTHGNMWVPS
#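 Steps: enzyme plus compound, 15 min RT; add biotin/phosphotyrosine-FITC oligonucleotide (15 nM final), react 5 min; add donor/acceptor beads (10 ug/ml final), 10 min; read AlphaScreen. Tdp1 at 1 nM final.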
# DT40 TDP1 no CPT – qHTS for Inhibitors of human tyrosyl-DNA phosphodiesterase 1 (TDP1): qHTS in cells in absence of CPT; Potency, µM (titrated, usually from 46.2 µM), for inactives: at the highest dose activity change, negative = growth inhibition, usual class: inhibitors; actives 15% (n = 420,000); DT40 Tdp1-/- hTDP1 cells, no CPT, ATP luminescence, 48 h; further: nearly all actives have a fitted effect of over 55% in size
#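 Luminescent ATP content (CellTiter-Glo) served as the growth readout. Knockout chicken DT40 cells expressing human TDP1 were exposed to compounds without camptothecin for a minimum 48 hr at 37 °C.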
# PLK1 PBD block – qHTS for Inhibitors of PLK1-PDB (polo-like kinase 1 - polo-box domain): Primary Screen | Serine/threonine-protein kinase PLK1 (Homo sapiens), P53350 | Plk1 PBD binding of FITC phosphopeptide, fluorescence polarization | Potency, µM, inactives show max response, negative = inhibition, hits mostly inhibitors | actives 2.8% (n = 360,000) | AID 720504, 2013; further: series mostly up to about 57 µM; nearly all actives have a fitted effect of over 65% in size
# * = called active by the depositor; ? = inconclusive; / = no result shown; [ ] = dose if it differs, or a comment. Most compounds without a hit are left out; they make up all but 18% or so of the library. The call rests on the fitted dose curve; in most records, active means well fitted curve in the direction sought with a large enough effect; inconclusive means small, poorly fitted or top-dose-only effect, or another doubt; inactive means no such curve, though single readings can be large; an effect the other way counts as inactive or inconclusive. On the % scale 0 is the no-effect control and ±100 the full control effect; potency means the concentration at half of the fitted maximal effect.
SMILES,VDR inh,TDP1 cell CPT,KAT2A inh,TDP1 block,DT40 TDP1 no CPT,PLK1 PBD block
N#Cc1cccc(-c2nccc(NCc3cccnc3)n2)c1,-8.0%,?,-20.3%,/,?,/
CCc1ccc(NC(=O)Cn2c(=O)n(Cc3ccccc3)c(=O)c3oc4ccccc4c32)cc1,9.6%,?,-5.0%,7.7%,?,/
COC(=O)c1cccc(S(=O)(=O)N2CCC(C)CC2)c1,-11.5%,16.4%,2.3%,2.2%,-2.2%,-8.6%
CC(=O)c1c(C)nc(Nc2nc(C)c3cc(C)ccc3n2)nc1C,15.0%,-16.3%,-13.5%,-1.2%,15.0%,-5.5%
COc1ccc(NC(=O)c2ccc(-c3ccc(-c4noc(C)n4)cc3C)cc2)cc1N1CCN(C)CC1,10.9%,2.59µM*,-8.4%,19.4%[56.1 µM],2.06µM*,-9.3%
O=C(c1cc(-c2ccccc2)nc2ccccc12)N1CCCc2ccccc21,-6.4%,?,-11.9%,4.7%,23.1µM*,1.3%
O=C(NC1CCN(Cc2ccccc2)CC1)c1ccccc1OCc1ccccc1,-16.6%,?,3.5%,/,7.31µM*,-6.4%
CN(C(=O)COC(=O)c1ccc(=O)n(Cc2ccccc2)n1)C1CCCCC1,-25.1%,-16.9%,3.7%,-0.2%,6.7%,-7.3%
COc1cc([N+](=O)[O-])ccc1NC(=O)N1CCC2(CC1)Nc1ccccc1-n1cccc12,-6.5%,?,3.3%,5.4%,?,/
Cc1ccc(CCC(=O)Nc2ncc(Cc3cccc(Cl)c3Cl)s2)o1,-10.1%,0.0231µM*,3.0%,2.7%,0.0164µM*,-3.1%
CC(=O)N1c2ccc(S(=O)(=O)N3CCC(C(=O)Nc4cc(C)ccn4)CC3)cc2CC1C (stereo not given),-3.1%,?,-3.7%,-0.3%,?,-11.8%
CCOC(=O)N1CCN(C(=O)C(=O)NNC(=O)COc2ccc(Cl)cc2)CC1,-4.1%,5.1%,-2.2%,0.0%,-5.2%,-0.8%
O=C1CCCN2N=C(SCC(=O)Nc3ccc(OC(F)(F)F)cc3)SC2=N1,-4.3%,-22.9%,-2.5%,/,?,-4.9%
C=C(C)Cn1c(SCC#N)nc2ccccc2c1=O,-1.3%,-4.6%,1.5%,0.0%,-20.3%,-4.7%
NC(Cc1ccc(C(F)(F)F)cc1)c1csc(Nc2cc(Oc3ccccc3)ncn2)n1 (stereo not given),/,?,/,/,?,-16.6%
Oc1ccc(/C=N/Nc2ccc(Cl)nn2)c(O)c1O,-1.6%,?,-4.9%,/,20.6µM*,16.8µM*
Cc1ccc(-c2nnc(N3CCN(C(=O)c4cccs4)CC3)c3ccccc23)cc1,-9.6%,?,-5.8%,2.6%,23.1µM*,0.6%
C[C@@H]1CN([C@H](C)CO)S(=O)(=O)c2ccc(Br)cc2O[C@H]1CN(C)S(C)(=O)=O,/,4.7%,/,/,-2.2%,2.1%
Cc1ccc(CNC(=O)C2CC(c3cc(C(F)(F)F)cc(C(F)(F)F)c3)=NO2)o1 (stereo not given),-24.8%,3.26µM*,-1.8%,1.2%,4.61µM*,-11.4%
Cc1nn(-c2cc(C)c3ccccc3n2)c2c1CCC2,5.3%,?,-3.1%,5.6%,23.1µM*,1.0%
CCc1ccccc1NC(=O)C1CCN(S(=O)(=O)c2ccc3c(c2)N(C(C)=O)CCO3)CC1,-4.3%,-7.6%,-3.6%,0.2%,12.3%,-3.4%
CC[C@@H](C)[C@@H]1CN([C@@H](C)CN2CCC[C@H]2CN2C(N)=NC[C@@H]2Cc2ccccc2)C(=N)N1CCCC1CCCC1,-5.7%,?,-3.0%,-7.0%,?,-18.1%
COc1ccc(S(=O)(=O)N2CCCCC2)cc1NC(=O)c1ccc2c(c1)OCO2,-13.3%,?,-5.8%,3.0%,14.6µM*,-1.4%
CCOC(=O)[C@H]1[C@H]2COc3ccc(C)cc3[C@@H]2N2C(=O)c3ccc(C)cc3NC(=O)[C@@]12C,-7.5%,23.1µM*,-9.4%,6.4%,?,-2.8%
Cn1nc(C(=O)NCc2ccc(F)cc2)c2c1-c1ccccc1SC2,-0.4%,?,-5.6%,14.3%,?,/
SMILES,VDR inh,TDP1 cell CPT,KAT2A inh,TDP1 block,DT40 TDP1 no CPT,PLK1 PBD block
Cc1ccc(-c2nc3ccc(Cl)cn3c2Cc2cccc(Cl)c2)cc1,/,?,/,/,16.4µM*,-26.7%
Cc1c(CNCc2ccc(OC(C)C)cc2)c(C(=O)O)c(C)n1Cc1ccc(Cl)cc1,-1.3%,?,-0.6%,0.0%,?,/
C/C(=N\NC(=S)NCCc1ccccc1)c1ccc(C#N)cc1,5.4%,?,0.0%,3.5%,13µM*,-2.7%
CCOCCOc1nc2c(c(=O)n(C)c(=O)n2C)n1Cc1ccc(C)cc1,-4.6%,?,0.7%,0.0%,8.2µM*,8.2%
C/C(=N\NC(=S)Nc1c(C)cccc1C)c1cc2ccccc2o1,-20.7%,3.26µM*,-0.6%,7.1%,2.06µM*,-2.8%
Cc1ccc2[nH]c(=O)c(CN(Cc3cccnc3)Cc3nnnn3CCN3CCOCC3)cc2c1,3.1%,?,-3.6%,1.0%,20.6µM*,4.74µM*
CC(=O)N1CC(C)Sc2ccc(S(=O)(=O)NC3CCCCC3C)cc21 (stereo not given),-11.6%,?,-6.7%,1.0%,-14.4%,29.9µM*
CC(C)n1c(CN(C)Cc2ccccc2)nc2c1c(=O)n(C)c(=O)n2C,4.1%,0.731µM*,-8.4%,/,0.411µM*,0.1%
NCCC1CN(C(=O)OCc2ccccc2)c2ccccc21 (stereo not given),-12.9%,5.8µM*,/,/,5.17µM*,-5.1%
Cc1ccc(C(=O)N(CC(=O)NC2CCCC2)c2ccc3c(c2)OCCO3)s1,-4.3%,?,-14.5%,2.6%,?,2.3%
N#Cc1ccc(CN2CC3(CCN(C(=O)c4csnn4)CC3)C2)cc1,4.3%,8.6%,14.9%,/,-3.1%,/
COc1ccccc1N1CCN(C(=O)c2ccc(Cl)c(S(=O)(=O)N3CCOCC3)c2)CC1,-9.5%,25.9µM*,-26.2%,-3.1%,?,-11.1%
CC(=O)Nc1ccc(SCC(=O)Nc2oc(C)c3c(C)n[nH]c(=O)c23)cc1,-11.0%,0.8%,-0.6%,/,1.8%,18.9µM*
O=C1CC(Sc2nnnn2C2CCCCC2)C(=O)N1c1ccccc1 (stereo not given),4.5%,2.91µM*,-3.3%,0.0%,4.11µM*,-25.8%
CCOC(=O)c1c(NC(=O)CSc2cccc[n+]2[O-])sc(C(=O)Nc2ccccc2)c1C,-17.0%,?,-16.3%,0.0%,18.4µM*,2.5%
COc1ccc(S(=O)(=O)N2CCOCC2)cc1NC(=O)CSc1nnc(N)s1,1.5%,1.6%,-1.5%,/,-15.5%,-3.1%
O=C(NC(NC(=S)Nc1ccc(Cl)cc1Cl)C(Cl)(Cl)Cl)c1cccc([N+](=O)[O-])c1 (stereo not given),3.7%,7.31µM*,-10.4%,7.8%,5.8µM*,-8.9%
Cc1ccc(NC(=O)C(=O)NCC(c2cccnc2)N2CCOCC2)cc1C (stereo not given),5.1%,-23.0%,-4.3%,7.8%,?,/
